Measured values from the supplement of paper PMC8975748.
Counter-ions that a name gives are not always drawn. ± gives the standard deviation of the averaged measurements.

Assays:
[1] = tested on: Saccharomyces cerevisiae BY4741 SeMeCo community; assay: z-score of prototroph abundance vs DMSO median; higher = larger share of this subpopulation than in DMSO controls; details: 10 µM; 24 h; SM minimal medium; subpopulation (auxotrophy): Prototroph
Procedure, shortened: (§1)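 Cells of a Saccharomyces cerevisiae BY4741 community, carrying four plasmids that each restored one auxotrophy and encoded a distinct fluorescent protein, were pre-grown overnight to OD600 1.0 and diluted to 0.3. A 70 µl volume was added to 384-well plates acoustically predosed with library drugs (10 µM final) and grown 24 h in minimal SM medium. After paraformaldehyde fixation, automated confocal microscopy was used, with single-auxotroph fluorescent strains for thresholds and autofluorescence correction. The abundance of each subpopulation was scored as a z-score against the vehicle-well median.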

[2] = tested on: Saccharomyces cerevisiae BY4741 SeMeCo community; assay: z-score of subpopulation abundance vs DMSO median, subpopulation auxotrophic for L; higher = larger share of this subpopulation than in DMSO controls; details: 10 µM; 24 h; SM minimal medium; subpopulation (auxotrophy): L
Procedure, shortened: as §1

[3] = tested on: Saccharomyces cerevisiae BY4741 SeMeCo community; assay: z-score of subpopulation abundance vs DMSO median, subpopulation auxotrophic for U; higher = larger share of this subpopulation than in DMSO controls; details: 10 µM; 24 h; SM minimal medium; subpopulation (auxotrophy): U
Procedure, shortened: as §1

[4] = tested on: Saccharomyces cerevisiae BY4741 SeMeCo community; assay: z-score of subpopulation abundance vs DMSO median, subpopulation auxotrophic for H; higher = larger share of this subpopulation than in DMSO controls; details: 10 µM; 24 h; SM minimal medium; subpopulation (auxotrophy): H
Procedure, shortened: as §1

[5] = tested on: Saccharomyces cerevisiae BY4741 SeMeCo community; assay: z-score of subpopulation abundance vs DMSO median, subpopulation auxotrophic for LM; higher = larger share of this subpopulation than in DMSO controls; details: 10 µM; 24 h; SM minimal medium; subpopulation (auxotrophy): LM
Procedure, shortened: as §1

[6] = tested on: Saccharomyces cerevisiae BY4741 SeMeCo community; assay: z-score of subpopulation abundance vs DMSO median, subpopulation auxotrophic for HM; higher = larger share of this subpopulation than in DMSO controls; details: 10 µM; 24 h; SM minimal medium; subpopulation (auxotrophy): HM
Procedure, shortened: as §1

[7] = tested on: Saccharomyces cerevisiae BY4741 SeMeCo community; assay: z-score of subpopulation abundance vs DMSO median, subpopulation auxotrophic for HU; higher = larger share of this subpopulation than in DMSO controls; details: 10 µM; 24 h; SM minimal medium; subpopulation (auxotrophy): HU
Procedure, shortened: as §1

[8] = tested on: Saccharomyces cerevisiae BY4741 SeMeCo community; assay: z-score of subpopulation abundance vs DMSO median, subpopulation auxotrophic for UM; higher = larger share of this subpopulation than in DMSO controls; details: 10 µM; 24 h; SM minimal medium; subpopulation (auxotrophy): UM
Procedure, shortened: as §1

[9] = tested on: Saccharomyces cerevisiae BY4741 SeMeCo community; assay: z-score of subpopulation abundance vs DMSO median, subpopulation auxotrophic for HLU; higher = larger share of this subpopulation than in DMSO controls; details: 10 µM; 24 h; SM minimal medium; subpopulation (auxotrophy): HLU
Procedure, shortened: as §1

[10] = tested on: Saccharomyces cerevisiae BY4741 SeMeCo community; assay: z-score of subpopulation abundance vs DMSO median, subpopulation auxotrophic for HLM; higher = larger share of this subpopulation than in DMSO controls; details: 10 µM; 24 h; SM minimal medium; subpopulation (auxotrophy): HLM
Procedure, shortened: as §1

[11] = tested on: Saccharomyces cerevisiae BY4741 SeMeCo community; assay: z-score of subpopulation abundance vs DMSO median, subpopulation auxotrophic for HUM; higher = larger share of this subpopulation than in DMSO controls; details: 10 µM; 24 h; SM minimal medium; subpopulation (auxotrophy): HUM
Procedure, shortened: as §1

[12] = tested on: Saccharomyces cerevisiae BY4741 SeMeCo community; assay: z-score of subpopulation abundance vs DMSO median, subpopulation auxotrophic for LUM; higher = larger share of this subpopulation than in DMSO controls; details: 10 µM; 24 h; SM minimal medium; subpopulation (auxotrophy): LUM
Procedure, shortened: as §1

[13] = tested on: Saccharomyces cerevisiae BY4741 SeMeCo community; assay: z-score of subpopulation abundance vs DMSO median, subpopulation auxotrophic for HLUM; higher = larger share of this subpopulation than in DMSO controls; details: 10 µM; 24 h; SM minimal medium; subpopulation (auxotrophy): HLUM
Procedure, shortened: as §1

[14] = tested on: Saccharomyces cerevisiae BY4741 SeMeCo community; assay: mean cell size (pixel area) (pixels); higher = larger cells; details: 10 µM; 24 h; SM minimal medium
Procedure, shortened: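 For 24 h, 70 µl of yeast culture diluted to OD600 = 0.3 from an overnight preculture at OD600 = 1.0 was kept in SM medium in 384-well plates acoustically predosed with drug, final 10 µM. The strain was Saccharomyces cerevisiae BY4741 forming a fluorescent community of four plasmids, each complementing one auxotrophy and carrying a fluorescent marker. Automated confocal microscopy of paraformaldehyde-fixed cells, analysed in Harmony, provided mean cell pixel area per well, which was averaged over 3 replicates. Same SeMeCo high-content imaging drug screen: Selleck FDA-approved drugs at 10 µM, 24 h in SM medium, 384-well plates, 3 replicates.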

[15] = tested on: Saccharomyces cerevisiae BY4741 SeMeCo community; assay: z-score of subpopulation abundance vs DMSO median, subpopulation auxotrophic for M; higher = larger share of this subpopulation than in DMSO controls; details: 10 µM; 24 h; SM minimal medium; subpopulation (auxotrophy): M
Procedure, shortened: as §1

[16] = tested on: Saccharomyces cerevisiae BY4741 SeMeCo community; assay: z-score of subpopulation abundance vs DMSO median, subpopulation auxotrophic for LU; higher = larger share of this subpopulation than in DMSO controls; details: 10 µM; 24 h; SM minimal medium; subpopulation (auxotrophy): LU
Procedure, shortened: as §1

[17] = tested on: Saccharomyces cerevisiae BY4741 SeMeCo community; assay: z-score of subpopulation abundance vs DMSO median, subpopulation auxotrophic for HL; higher = larger share of this subpopulation than in DMSO controls; details: 10 µM; 24 h; SM minimal medium; subpopulation (auxotrophy): HL
Procedure, shortened: as §1

| SMILES | z-score of prototroph abundance [1] | z-score of subpopulation abundance [2] | z-score of subpopulation abundance [3] | z-score of subpopulation abundance [4] | z-score of subpopulation abundance [5] | z-score of subpopulation abundance [6] | z-score of subpopulation abundance [7] | z-score of subpopulation abundance [8] | z-score of subpopulation abundance [9] | z-score of subpopulation abundance [10] | z-score of subpopulation abundance [11] | z-score of subpopulation abundance [12] | z-score of subpopulation abundance [13] | mean cell size [14] | z-score of subpopulation abundance [15] | z-score of subpopulation abundance [16] | z-score of subpopulation abundance [17] |
| --- | --- | --- | --- | --- | --- | --- | --- | --- | --- | --- | --- | --- | --- | --- | --- | --- | --- |
| Nc1nnc(-c2cccc(Cl)c2Cl)c(N)n1 [Lamotrigine] | -1.13 | 2.5 | -0.91 | 0.08 | 1.83 | 1.25 | -0.39 | 0.01 | 0.23 | 0.44 | 0.8 | 1.86 | 1.58 |  |  |  |  |
| Cc1c(Nc2ncccc2C(=O)O)cccc1C(F)(F)F [Flunixin Meglumin] |  | -1.33 | 0.63 |  | -1.23 | -0.07 | -0.19 | 0.51 |  | -0.58 | 0.12 | -0.14 | 0 | 12.6 ± 0.17 | -0.95 | -0.33 | -0.74 |
| O=C(c1ccccc1)c1ccc2n1CCC2C(=O)O (centres undefined) [Ketorolac] | 0.73 | -0.04 | -0.78 | -0.3 | 0.62 | -0.76 | -1.29 |  |  | -0.11 | -0.93 | -0.52 | -0.11 | 12.6 ± 0.32 | 0 | -0.64 | 0.33 |
| CNCC[C@H](Oc1cccc2ccccc12)c1cccs1 [Duloxetine HCl] |  | -0.57 | -0.11 |  | -0.49 | 0 | -1.13 |  |  | -0.84 | -0.47 | -0.53 | 0.03 | 12.5 ± 0.21 | 0.4 | -0.43 | -1.07 |
| C(=C\c1ccccc1)/CN1CCN(C(c2ccccc2)c2ccccc2)CC1 [Cinnarizine] | -1.14 | 0.22 | 1.39 | -0.62 | -0.47 | -0.68 | 1.5 | 1.3 |  | -0.32 | 1.64 | 0.8 | 0.66 | 12.21 ± 0.081 | -1.68 | 1.38 | 0.34 |
| O=C(Cn1ccnc1[N+](=O)[O-])NCc1ccccc1 [Benznidazole] | 0.22 | 0.22 | 0.63 | -0.18 | 0.19 | -0.4 | -0.83 | 0.13 |  | -0.65 | -0.52 | 0.15 | -0.21 | 12.49 ± 0.12 | -0.28 | -0.43 | 0.08 |
| CC[C@H](C)C[C@H](C)CCCCCCCCC(=O)N[C@H]1C[C@@H](O)[C@@H](NCCN)NC(=O)[C@@H]2[C@@H](O)CCN2C(=O)[C@H]([C@H](O)CCN)NC(=O)[C@H]([C@H](O)[C@@H](O)c2ccc(O)cc2)NC(=O)[C@@H]2C[C@@H](O)CN2C(=O)[C@H]([C@@H](C)O)NC1=O [Caspofungin Acetate] | -12.2 | 5.93 | -3.79 | 31.6 |  | -0.2 | 8.05 | -2.51 | 13.9 | 45.5 | 10.8 | 5.81 |  |  |  |  | 51.3 |
| COc1ccc(Cl)cc1C(=O)NCCc1ccc(S(=O)(=O)NC(=O)NC2CCCCC2)cc1 [Glyburide (Glibenclamide)] | -0.6 |  | -0.59 | 0.81 | 1.74 | 0.56 | -0.2 |  | 0.43 |  | -0.09 | 1.11 | 0.01 | 12.36 ± 0.11 |  |  | 1.09 |
| CCCCCCCN(CC)CCCC(O)c1ccc(NS(C)(=O)=O)cc1 (centres undefined) [Ibutilide Fumarate] | 0.2 | -0.88 | 0.93 |  | -0.88 | 0.11 | 0.97 | 0.25 |  | -0.14 | 0.49 |  | -0.72 | 12.5 ± 0.2 | -0.42 | 0.14 | -0.89 |
| Cc1noc(NS(=O)(=O)c2ccc(N)cc2)c1C [Sulfisoxazole] | -1.42 | 0.65 | 0.32 |  | 0.69 | 0.12 | 0.32 | 1.17 |  | 1.44 | 1.21 | 1.7 | 1.03 | 12.4 ± 0.16 | 0.18 | 1.45 | 0.35 |
| CCCCCNC(=N)N/N=C/c1c[nH]c2ccc(OC)cc12 [Tegaserod Maleate] | -1.66 | 2.04 | -1.24 | 0.7 | 1.85 | 1.48 | 0.48 | -0.55 |  | 1.63 | 0.89 | 1.92 | 1.76 | 12.23 ± 0.022 | 1.25 | 0.84 | 2.5 |
| C[C@]1(COc2ccc(N3CCC(Oc4ccc(OC(F)(F)F)cc4)CC3)cc2)Cn2cc([N+](=O)[O-])nc2O1 [Delamanid] | -0.2 | 1.53 | -0.77 | 0.86 | 0.45 | 0 | -0.43 | -0.53 | 0.12 | 0.05 |  | 0.42 |  | 12.1 ± 0.19 |  |  | 0.9 |
| CCCc1cc(C(N)=S)ccn1 [Protionamide] | 0.19 | 0.04 |  | -0.56 | 0.16 | 0.36 | -0.73 | 0.32 |  | -0.03 | 0.47 | -0.28 | -0.96 | 12.4 ± 0.19 | 0.32 | -0.68 | -0.83 |
| CN1CCN(CCCN2c3ccccc3Sc3ccc(Cl)cc32)CC1 [Prochlorperazine dimaleate salt] | -0.98 | 0.41 | -0.36 |  | 0.75 | 1.58 | 0.89 |  |  | 0.12 | 1.51 | 1.88 | 0.48 | 12.4 ± 0.15 | 0.75 | -0.07 | 0.69 |
| CC(=O)OCC1=C(C(=O)O)N2C(=O)C(NC(=O)CSC(=NC(C)C)NC(C)C)C2SC1 (centres undefined) [Cefathiamidine] | 0.65 | -0.86 | 0.86 | -0.66 | -1.11 | -0.6 | -0.62 | 0.84 | -1.21 | -1.16 | 0.21 | -0.68 | -1.54 |  |  |  | -1.06 |
| O=C1C(N(CO)C(=O)NCO)N(CO)C(=O)N1CO (centres undefined) [Diazolidinyl urea] |  | 0.77 |  | -0.72 | -0.49 | -1.17 | -0.75 |  |  | -0.27 | -0.76 |  | 0.51 | 12.1 ± 0.16 | -1.49 | 0.3 | -0.07 |
